Results from ChEMBL document CHEMBL3433997, “St. Jude Leishmania screening dataset” (2016).

biological target: Solute carrier family 2, facilitated glucose transporter member 1 (Homo sapiens) (UniProt P11166); test: ST_JUDE_LEISH: Cytotoxicity at 2uM final concentration against transgenic Leishmania Mexicana promastigotes LmGLUT1 that are glucose transport deficient and complemented with the human glucose transporter GLUT1. Activity is measured by DNA content using SYBR green in vitro; type: functional
Sequence (P11166 whole entry): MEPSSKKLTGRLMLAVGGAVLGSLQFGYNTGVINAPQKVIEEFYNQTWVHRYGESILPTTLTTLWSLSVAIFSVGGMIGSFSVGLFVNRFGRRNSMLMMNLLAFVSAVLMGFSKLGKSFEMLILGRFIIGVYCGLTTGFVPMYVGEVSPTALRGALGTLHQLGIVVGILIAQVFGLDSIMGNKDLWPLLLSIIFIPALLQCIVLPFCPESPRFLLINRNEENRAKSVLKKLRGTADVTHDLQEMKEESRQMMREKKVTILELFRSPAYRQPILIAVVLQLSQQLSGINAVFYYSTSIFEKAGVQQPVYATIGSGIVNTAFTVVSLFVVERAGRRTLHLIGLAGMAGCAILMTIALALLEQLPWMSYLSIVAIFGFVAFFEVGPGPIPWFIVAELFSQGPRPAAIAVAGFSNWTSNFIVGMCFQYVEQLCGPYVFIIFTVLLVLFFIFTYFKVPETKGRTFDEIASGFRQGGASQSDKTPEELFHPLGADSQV

SMILES	inhibition
CC(C(=O)Nc1ccc(Br)cc1Br)N1CCN(C(=O)c2ccco2)CC1 (stereo not given)	-0.66%
COc1ccc(OC)c(-c2ccc(O)c(CNCC(C)c3ccccc3)c2)c1 (stereo not given)	-0.66%
COc1ccc2ccccc2c1C=NN=c1cc(C)[nH]c2c(C)cccc12	1.52%
O=[N+]([O-])c1cccc(Nc2nccc(-c3cnn4ncccc34)n2)c1	83%
CCCSc1nc2c(c(=O)n1Cc1ccco1)C1(CCCCC1)Cc1ccccc1-2	1.22%
C=CCc1ccc(C2CCN(CCCCNC(=O)c3ccc(NC(=O)c4ccc(Cl)cc4)cc3)CC2)cc1	0.91%
COc1cc(NC(=O)c2sc(-c3ccc(Cl)cc3)cc2NC(=O)c2ccncc2)ccc1OCCN1CCCC1	7.57%
COc1ccc2ncc(C#N)c(CCN3CCC(NCc4ccc5c(n4)NC(=O)CS5)CC3)c2n1	3.43%
Cc1cc(O)c(CNC2CCCCC2)cc1C	1.17%
CCOc1ccc(-c2nc(NC(=O)CS(=O)(=O)c3ccccc3)sc2C)cc1	2.75%

biological target: Hexose transporter 1 (Plasmodium falciparum) (UniProt O97467); test: ST_JUDE_LEISH: Cytotoxicity at 2uM final concentration against transgenic Leishmania Mexicana promastigotes LmPfHT that are glucose transport deficient and complemented with the Plasmodium falciparum hexose transporter. Activity is measured by DNA content using SYBR green in vitro; type: functional

SMILES	inhibition
CCOc1ccc(C2CCN(CCCCNC(=O)c3ccc(NC(=O)c4ccc(Cl)cc4)cc3)CC2)c(CC)c1	-0.09%
COc1cc2nc(NCCC(C)C)n3nc(-c4ccccc4)nc3c2cc1OC	-0.07%
c1ccc(Nc2nc(-c3ccccn3)cs2)nc1	0.38%
Oc1cccc(Nc2nc(NCc3ccco3)c3ccccc3n2)c1	12.2%
CCCCNC(=O)[C@H](CC1CCCCC1)NC(=O)c1ccc(O)c(-c2ccc(Cl)c(Cl)c2)c1	-1.98%
O=C(NC1CCN(Cc2ccccc2)CC1)c1ccc(-c2nc3cc(Cl)c(Cl)cc3[nH]2)c(F)c1	9.26%
CON=Cc1ccn(-c2ccc(O)c3c2C[C@H]2C[C@H]4[C@H](N(C)C)C(O)=C(C(N)=O)C(=O)[C@@]4(O)C(O)=C2C3=O)c1	4.25%
COc1ccc(-c2cnc3ccc(NCc4ccc(S(N)(=O)=O)cc4)nn23)cc1	3.14%
CN1CCCN(Cc2cccc(-c3cccc(NC(=O)c4cccc(Cl)c4)c3)c2)CC1	9.81%
Cc1ccc(-c2nnc(Nc3ccc(CC(N)=O)cc3)c3ccccc23)cc1S(=O)(=O)NCC1CCCO1 (stereo not given)	7.99%
CCC[C@@H]([C@@H](CC1CCCCC1)C(=O)N[C@@H](CCCCNS(C)(=O)=O)C(=O)Nc1nccs1)N(O)C=O	3.98%
CC=Cc1cc(Cc2c[nH]c(=N)[nH]c2=N)cc(CCC)c1OC	8.99%
O=C(c1cccs1)N1CCN(c2ccc([N+](=O)[O-])c(NC3CC3)c2)CC1	0.57%
COC(=O)c1cc(C(O)CNC(C)CCc2cccc(F)c2)ccc1O (stereo not given)	2.7%
CC(C)(C)c1ccc(S(=O)(=O)Nc2ccccc2Cn2nc(N3CCNCC3)ccc2=O)cc1	7.83%
CO/C(=C\C=C\c1cc2cc(Cl)c(Cl)cc2[nH]1)C(=O)NCCCN1CCN(c2cccc(O)c2)CC1	11.7%
O=C(Nc1nc(-c2cc(F)ccc2F)cs1)c1cncc(Br)c1	1.79%
CC1(C)NC(N)=NC(=N)N1OCOc1ccc(Cl)cc1	1.85%
Cc1cc(NC2CCCC2)nc(Nc2ccc(F)cc2)n1	7.56%
CCCCc1cc(NCC)nc(Nc2ccc(OC)cc2)n1	10.1%

SMILES	inhibition
Cc1cc(N[C@@H](Cc2ccccc2)C(=O)Nc2ccccc2)nc(NCCc2cccs2)n1	2.39%
CC(C)(C)c1nn(-c2ccccc2)c2[nH]c(=O)c(CNC3CCCC3)cc12	1.66%
CCN(CC)CCN(Cc1ccc(-c2ccc(C(F)(F)F)cc2)cc1)C(=O)Cn1c(CCc2ccc(F)cc2)nc(=O)c2ccccc21	2.96%
NC1CCCN(Cc2ccc(-c3cccc(-c4nc5ccccc5[nH]4)c3)cc2)C1 (stereo not given)	4.34%
Cc1cc(N[C@@H](Cc2ccccc2)C(=O)NC2CCCC2)nc(NCc2ccccc2C)n1	6.32%
Cc1cc(C(=O)Nc2ccc3c(c2)CCN3C2CCN(Cc3ccc(O)cc3)C2)no1 (stereo not given)	5.39%
CCN(CC)CCN(Cc1ccc(-c2ccc(C(F)(F)F)s2)cc1)C(=O)Cn1c(CCc2cccc(F)c2F)nc(=O)c2ccccc21	2.39%
CN1CCC(N2CCN(C(=O)c3cccc(-c4cccc(-c5nc6ccccc6[nH]5)c4)c3)CC2)CC1	2.54%
CC(=O)N(C)c1ccc(C(=O)Nc2cccc(-c3cccc(-c4nc5cccc(C)c5[nH]4)c3)c2)cc1	3.97%
Nc1nc(N)c2c(ccc3c2ccn3C2CCCCC2)n1	36.6%
CC(C(=O)Nc1ccc(Br)cc1Br)N1CCN(C(=O)c2ccco2)CC1 (stereo not given)	1.36%
COc1ccc(OC)c(-c2ccc(O)c(CNCC(C)c3ccccc3)c2)c1 (stereo not given)	-0.62%
COc1ccc2ccccc2c1C=NN=c1cc(C)[nH]c2c(C)cccc12	1.8%
O=[N+]([O-])c1cccc(Nc2nccc(-c3cnn4ncccc34)n2)c1	85.4%
CCCSc1nc2c(c(=O)n1Cc1ccco1)C1(CCCCC1)Cc1ccccc1-2	1.9%
C=CCc1ccc(C2CCN(CCCCNC(=O)c3ccc(NC(=O)c4ccc(Cl)cc4)cc3)CC2)cc1	0.58%
COc1cc(NC(=O)c2sc(-c3ccc(Cl)cc3)cc2NC(=O)c2ccncc2)ccc1OCCN1CCCC1	3.54%
COc1ccc2ncc(C#N)c(CCN3CCC(NCc4ccc5c(n4)NC(=O)CS5)CC3)c2n1	6.45%
Cc1cc(O)c(CNC2CCCCC2)cc1C	1.33%
CCOc1ccc(-c2nc(NC(=O)CS(=O)(=O)c3ccccc3)sc2C)cc1	2.62%
